KB-3-1 cytotox = KB-3-1 parental cell cytotoxicity | KB-3-1 viability, CellTiter-Glo ATP luminescence, 72 h | Potency, µM (series often up to 46.1 µM), hits mostly cytotoxic | actives 1.4% (n = 400,000) | AID 1347075; further: nearly all actives have a fitted effect of over 60% in size
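Parental KB-3-1 viability, qHTS format: 72 h compound exposure, 37 °C; CellTiter-Glo; media-only wells and DMSO plates as controls; concentration-effect fits on corrected data.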
KB-V1 cytotox = KB-V1 MDR subline cytotoxicity. KB-V1 MDR cells viability, CellTiter-Glo, 72 h. Potency, µM (titrated, usually from 46.1 µM), most hits filed as cytotoxic. actives 3.4% (n = 400,000); further: nearly all actives have a fitted effect of over 60% in size
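Cells of the MDR subline KB-V1 are plated, dosed with compound at multiple concentrations, and incubated 72 h at 37 degrees C; CellTiter-Glo is then added and luminescence read after 10 min.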
HT1080-NT tox = kills 2HG-producing HT-1080-NT fibrosarcoma cells | actives 1.6% (n = 360,000) | HT-1080-NT fibrosarcoma viability, CellTiter-Glo ATP luminescence, 48 h | Potency, µM (series often up to 46.1 µM), hits mostly cytotoxic;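 further: NT is the 2HG producing partner of a matched IDH1 knockdown line; nearly all actives have a fitted effect of over 55% in size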
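Fibrosarcoma NT cells, 750 per well in 5% FBS RPMI, were exposed to compound for 48 hours. Viability: CellTiter-Glo luminescence.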
DT40 TDP1 CPT = DT40-hTDP1 cell growth loss with CPT. Potency, µM (highest dose often 46.2 µM), most hits filed as inhibitors. AID 686979. chicken DT40 Tdp1-/-;hTDP1 cells + 20 nM CPT, ATP luminescence, 48 h. actives 12% (n = 420,000); further: nearly all actives have a fitted effect of over 55% in size
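Chicken DT40 Tdp1-/- cells stably complemented with human TDP1 were seeded at 400 cells/well in medium containing 20 nM camptothecin, exposed to pin-transferred compounds, and grown at 37 °C for at least 48 hr. Viability was read as ATP luminescence.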
DT40 TDP1 no CPT = qHTS for Inhibitors of human tyrosyl-DNA phosphodiesterase 1 (TDP1): qHTS in cells in absence of CPT; actives 15% (n = 420,000); DT40 Tdp1-/- hTDP1 cells, no CPT, ATP luminescence, 48 h; AID 686978, 2013; Potency, µM (series often up to 46.2 µM), actives largely listed as inhibitors; further: nearly all actives have a fitted effect of over 55% in size
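Seeded 400 DT40-hTDP1 cells/well (vehicle DMSO, no 20 nM CPT); pinned compounds; ≥48 hr at 37 °C; CellTiter-Glo luminescence as viability measure.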
HT1080 IDH1KD tx = HT-1080 IDH1 knockdown cell toxicity (counter line) | actives 2% (n = 360,000) | Potency, µM (top dose mostly 46.1 µM), actives largely listed as cytotoxic | HT-1080 IDH1 knockdown viability, ATP luminescence, 48 h
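% activity derives from luminescence (CellTiter-Glo), normalised to DMSO and no-cell wells. HT-1080-IDH1KD cells, 750/well, had 48 h compound exposure at 37 °C.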
Numbers stand for hits; 0 = inactive; ? = inconclusive; - = no result shown; ! = a repeat was not active; [ ] = dose if it differs, or a comment. Rows were chosen to be rich in hits. Some 19% of all compounds tested hit in one or more screens of this group. The call rests on the fitted dose curve; in most records, active means well fitted curve in the direction sought with a large enough effect; inconclusive means small, poorly fitted or top-dose-only effect, or another doubt; inactive means no such curve, though single readings can be large; an effect the other way counts as inactive or inconclusive.

SMILES	KB-3-1 cytotox	KB-V1 cytotox	HT1080-NT tox	DT40 TDP1 CPT	DT40 TDP1 no CPT	HT1080 IDH1KD tx
Clc1ccc2c(c1)CCc1cccnc1C2=C1CCNCC1	-	-	-	6.5µM	7.3µM	-
CN1CCN(c2ccc([N+](=O)[O-])c(N3CCCCC3)c2)CC1	0	0	0	0	0	0
CCOP(=O)(OCC)C(Nc1cccc([N+](=O)[O-])c1)c1ccc(OC)cc1 (stereo unspecified)	0	?	0	?	13µM	0
CN1CCN(CC(=O)Nc2ccc(Cl)cc2C(=O)c2ccccc2)CC1	0	0	0	0	?	0
COC(=O)C1=C(c2ccc(F)cc2OCc2ccccc2)C[C@@H]2CC[C@H]1N2C	0	?	0	23µM	16µM	0
CCCCCCOC(=O)c1ccccc1N	0	0	0	?	0	0
O=c1[nH]c(=O)n(Cc2ccccc2Cl)c(O)c1/C=C1/C=CC=N1	23µM	0	4.1µM	5.8µM	5.8µM	5.8µM
O=c1[nH]c(=S)n(C2CC2)c(O)c1C=NCC1CCCO1 (stereo unspecified)	0	0	0	0	0	0
COc1cc(NC(=O)c2cccc3c(-c4cccnc4)coc23)cc(OC)c1OC	?	7.31µM	?	3.66µM	3.26µM	0
COC(=O)C1=Nc2ccccc2/C1=C\c1c(O)n(-c2ccc(Br)cc2)c(=O)[nH]c1=O	0	0	?	?	?	?
C=C(Cl)CSC(=S)N(CC)CC	0	?	?	5.2µM	3.3µM	?
CCOC(=O)c1c(C)[nH]c(C)c1S(=O)(=O)N1CCC(C(=O)N2CCN(c3ccc(Cl)cc3)CC2)CC1	0	?	-	?	?	-
O=[N+]([O-])c1ccc(C(=Nc2ccccc2)N2CC2)cc1	-	-	0	8.2µM	14.6µM	0
CC(=O)Nc1ccc(C(=O)OCC(=O)Nc2ccc(Cl)cc2C(=O)c2ccccc2)cc1	0	0	0	0	?	0
COC(COC(N)=O)C1=C(N2CC2)C(=O)C(C)=C(N2CC2)C1=O (stereo unspecified)	4.1µM	?	6.5µM	0.16µM	0.16µM	3.3µM
Cc1c(Cl)cccc1NC(=O)c1oc2ccc(S(=O)(=O)N3CCC4(CC3)OCCO4)cc2c1C	-	-	-	4.11µM	4.11µM	-
CC(C)CCn1c(=O)c(C(=O)NCc2ccc3c(c2)OCO3)c(O)c2ccccc21	0	?	0	?	?	0
COc1cc(CN=C(C)c2c(O)n(C3CCCCC3)c(=O)[nH]c2=O)cc(OC)c1	0	?	0	?	23µM	?
O=C(c1c[nH]cc1-c1ccccc1)c1cccc2ccccc12	0	0	23µM	18µM	15µM	15µM
COc1cc(C)c(CNCCc2c[nH]c3ccccc23)cc1C	?	?	?	8.2µM	7.3µM	?
CC1C(=O)OC2C(O)C34C5OC(=O)[C@@]3(OC3OC(=O)[C@H](O)[C@]34C(C(C)(C)C)C5O)[C@]12O (stereo partly specified)	-	-	-	0	0	-
Brc1ccc2[nH]cc(/C=N/N3CCCCC3)c2c1	0	0	0	?	15µM	0
CC(C)C[C@H](NC(=O)[C@H](Cc1ccccc1)NC(=O)CNC(=O)CNC(=O)[C@@H](N)Cc1ccc(O)cc1)C(=O)N[C@@H](CCCN=C(N)N)C(=O)N[C@@H](CCCCN)C(=O)N[C@@H](Cc1ccc(O)cc1)C(=O)N1CCC[C@H]1C(=O)N[C@@H](CCCCN)C(=O)O	-	-	-	0[4.12 µM]	0[4.12 µM]	-
CCN(CC)P(=O)(Nc1ccc([N+](=O)[O-])cc1)c1c(C)nn(CCC#N)c1NC(=O)c1ccc(Cl)cc1Cl (stereo unspecified)	0	0	0	18µM	23µM	0
C=CCn1c(=O)c(C=Nc2c(OC)cccc2[N+](=O)[O-])c(O)n(CCCC)c1=O	0	0	0	0	0	0
SMILES	KB-3-1 cytotox	KB-V1 cytotox	HT1080-NT tox	DT40 TDP1 CPT	DT40 TDP1 no CPT	HT1080 IDH1KD tx
Cc1cccc(C)c1-n1nnnc1C(c1cccs1)N1CCC2(CC1)C(=O)NCN2c1ccccc1 (stereo unspecified)	0	?	?	15µM	15µM	?
CCCCn1c(O)c(C(CC)=NCc2cc(OC)cc(OC)c2)c(=O)[nH]c1=O	0	3.7µM	0	?	23µM	0
O=C1NCN(c2ccccc2)C12CCN(CCCOc1ccc(F)cc1)CC2	-	-	-	?	23µM	-
CC(C)NP(=O)(NC(C)C)OP(=O)(NC(C)C)NC(C)C	0	0	0	0	0	0
C/C(O)=C1\C(=O)[C@@H]2[C@H]3c4c[nH]c5cccc(c45)C[C@H]3C(C)(C)N2C1=O	-	-	-	10µM	8.3µM	-
COc1ccc2c(c1OC)C(=O)O[C@H]2[C@@H]1c2cc3c(cc2CCN1C)OCO3	0	0	0	0	0	0
FC(F)(F)c1cccc(C2=CCN(CCc3ccc4ccccc4c3)CC2)c1	-	-	-	0	0	-
CCc1nc2ccc(Br)cc2c(=O)n1-c1ccccc1C(F)(F)F	0	0	0	0	0	0
C[n+]1c(-c2ccccc2)cc(-c2ccc(O)cc2)cc1-c1ccccc1	0	0	0	18.4µM	20.6µM	0
CC(C)CN1CC2(CCN(C(=O)c3ccncc3)CC2)C1	-	-	-	0	0	-
COc1ccc(CC(=O)NC(=S)NNC(=O)COc2c(C)cccc2C)cc1	?	0	0	16.4µM	16.4µM	0
COC(=O)C1=C(c2ccc(S(C)(=O)=O)cc2)C[C@@H]2CC[C@H]1N2C(=O)NC(C)C	0	0	0	0	0	0
O=CNc1ccc(OP(=O)(Oc2ccccc2)Oc2ccccc2)cc1	0	0	?	0	0	?
COC(=O)c1nc(-c2ccc3c(n2)C(=O)C(N)=C(OC)C3=O)c(N)c(-c2ccc(OC)c(OC)c2O)c1C	?	10µM	?	0.46µM	0.92µM	?
COc1ccccc1N1CCN(C(=O)c2cc3c(-c4ccccc4F)nn(C)c3s2)CC1	?	?	-	?	6.5µM	-
COc1ccc(NC(=S)N2Cc3ccccc3-n3nncc3C2)c(OC)c1	0	0	0	?	12µM	0
CCCC1(CCC)C(=O)NC(=NCc2ccccc2)NC1=O	?	0	15µM	10µM	13µM	?
Cc1ccc(NC(=O)C2CCN(C(=O)c3cnn(-c4ccccc4)c3-n3cccc3)CC2)cc1Cl	?	?	-	?	13µM	-
Nc1nc(N)nc(NC2CC2)n1	-	-	-	0	0	-
O=C(C1CCN(c2nc3ccc(Br)cc3s2)CC1)N1CCC2(CC1)OCCO2	0	0	0	12µM	12µM	0
Cc1ccc(Cn2cccc(C(=O)Nc3nnc(C)s3)c2=O)cc1	?	0	-	0	0	-
NC(CCc1ccccc1)c1csc(NC(=O)Nc2ccccc2Oc2ccccc2)n1 (stereo unspecified)	?	23.1µM	23.1µM	6.51µM	6.51µM	?
